SMILES strings stand for the structures. About 83,000 compounds went through this panel and 20% of them were active in at least one assay; those are over-represented in the sample as a whole.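 Cell lines were cultured in 96-well plates, exposed to a single compound concentration, and assessed for percent growth 48 hours later.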 Unmarked numbers belong to inactive results. The source made the active and inactive calls. The calls were made as follows: active = growth percent below 10; inactive = the rest.

The values that follow come from PubChem BioAssay (NCI).

Test systems include DU-145 prostate; K-562 leukemia; MALME-3M melanoma; MDA-MB-231 breast; SF-268 CNS; SF-295 CNS; SF-539 CNS; UACC-257 melanoma; M14 melanoma; HCT-15 colon; HT29 colon; SNB-19 CNS; U251 CNS; PC-3 prostate; SK-MEL-5 melanoma; UACC-62 melanoma; LOX IMVI melanoma; SK-MEL-28 melanoma; SNB-75 CNS; RXF 393 renal.
Common to all, as to test: NCI-60 one-dose screen, 48 h (100 = growth as untreated, 0 = no growth, -100 = all killed)
What all share (settings): 10 µM unless noted

For the compound `CC(=O)Nc1ccc(Cl)cc1Cl`, the growth was 111% with DU-145 prostate; 64.9% with K-562 leukemia; 112% with MALME-3M melanoma; 100% in the assay on MDA-MB-231 breast; 97.4% in the assay on SF-268 CNS; 83.8% in the assay on SF-295 CNS. The growth in the assay with SF-539 CNS is 98.3%; with UACC-257 melanoma it was 124%; with M14 melanoma, 102%; in the assay with HCT-15 colon, 118%; in the assay with HT29 colon it was 103%; with SNB-19 CNS it was 97.8%. Also, the growth was 103% in the assay with U251 CNS; 308% in the assay on PC-3 prostate; 95.7% with SK-MEL-5 melanoma; 96.4% in the assay on UACC-62 melanoma; 93.8% with LOX IMVI melanoma; 157% in the assay with SK-MEL-28 melanoma.
`CCOc1c(C#N)c2c(N)ncnc2n1C1OC(CO)C(O)C1O` (stereo not drawn): the growth with DU-145 prostate is -10.5% (active); with K-562 leukemia it was 0.169% (active); in the assay with MALME-3M melanoma, 59.2%; with MDA-MB-231 breast, 87.1%; in the assay with SF-268 CNS it was 25.2%; in the assay on SF-295 CNS, 71.3%. The growth in the assay with SF-539 CNS was 62.5%; in the assay on UACC-257 melanoma it was 83.5%; in the assay on M14 melanoma, 35%; with HCT-15 colon, 23.1%; in the assay on HT29 colon, 22.6%; with SNB-75 CNS it was 62.4%. The growth was 72.7% in the assay on SNB-19 CNS; 35.4% with U251 CNS; 16.2% with PC-3 prostate; 79% in the assay on SK-MEL-5 melanoma; 49.8% in the assay on UACC-62 melanoma; 18.9% in the assay with LOX IMVI melanoma. The growth in the assay with SK-MEL-28 melanoma was 20.4%.
With `CCNS(=O)(=O)c1ccc(C)cc1`, the growth in the assay on DU-145 prostate was 96.5%; with K-562 leukemia, 105%; in the assay with MALME-3M melanoma, 104%; in the assay with MDA-MB-231 breast, 113%; in the assay on RXF 393 renal, 113%; with SF-295 CNS, 104%. Besides, the growth is 102% with SF-539 CNS; 107% in the assay on UACC-257 melanoma; 106% with M14 melanoma; 98.5% in the assay with HCT-15 colon; 117% with HT29 colon; 85.2% in the assay with SNB-75 CNS. Besides, the growth in the assay with SNB-19 CNS is 103%; in the assay with U251 CNS, 105%; in the assay on PC-3 prostate, 95.7%; in the assay on SK-MEL-5 melanoma, 140%; in the assay on UACC-62 melanoma, 106%; with LOX IMVI melanoma, 100%. In addition, in the assay with SK-MEL-28 melanoma, the growth was 115%.
`CC(=O)N[C@@H](CCC(N)=O)C(=O)O`: the growth in the assay with DU-145 prostate is 112%; in the assay on K-562 leukemia, 9.01% (active); with MDA-MB-231 breast, 87.2%; in the assay on RXF 393 renal it was 90%; with SF-268 CNS, 108%; in the assay on SF-539 CNS, 113%. For the same compound, the growth in the assay on UACC-257 melanoma was 97.4%; in the assay with M14 melanoma, 93.4%; in the assay with HCT-15 colon, 113%; in the assay with HT29 colon, 95.6%; in the assay with SNB-75 CNS it was 69.2%; in the assay with SNB-19 CNS, 126%. Besides, the growth is 102% in the assay on U251 CNS; 74.5% with PC-3 prostate; 101% in the assay on SK-MEL-5 melanoma; 98.2% with UACC-62 melanoma; 91.4% in the assay with LOX IMVI melanoma; 101% in the assay on SK-MEL-28 melanoma.
Consider `CCCCN(CCCC)CCC(=O)c1ccc(OC)c2ccccc12`, for which the growth with DU-145 prostate was 79.4%; with K-562 leukemia, 67.1%; with MALME-3M melanoma it was 124%; in the assay with MDA-MB-231 breast, 106%; in the assay on SF-268 CNS it was 95%; in the assay with SF-295 CNS, 100%. Moreover, the growth in the assay with SF-539 CNS is 87%; in the assay with UACC-257 melanoma it was 86.4%; in the assay on M14 melanoma, 104%; with HCT-15 colon it was 99.7%; in the assay with HT29 colon, 98%; with SNB-75 CNS, 97.7%. In addition, the growth in the assay on SNB-19 CNS is 87%; with U251 CNS, 86.7%; with PC-3 prostate, 84.7%; with SK-MEL-5 melanoma, 101%; in the assay on UACC-62 melanoma, 93.5%; with LOX IMVI melanoma, 78.9%. Besides, the growth in the assay on SK-MEL-28 melanoma is 154%.
Take `CN=C1C=C/C(=N/N=c2/ccn(O)cc2C)C=C1C`: the growth in the assay with DU-145 prostate is 104%; with K-562 leukemia it was 115%; in the assay with MDA-MB-231 breast, 86.4%; in the assay with RXF 393 renal, 96.8%; in the assay on SF-268 CNS it was 102%; in the assay on SF-539 CNS, 90.2%. The growth was 98.5% in the assay with UACC-257 melanoma; 101% with M14 melanoma; 97.2% in the assay on HCT-15 colon; 99.5% in the assay with HT29 colon; 84.4% in the assay on SNB-75 CNS; 101% with SNB-19 CNS. In addition, the growth was 102% with U251 CNS; 95.2% in the assay with PC-3 prostate; 89% in the assay on UACC-62 melanoma; 95.4% with LOX IMVI melanoma; 120% in the assay on SK-MEL-28 melanoma.
For `Cc1ccc(O)c(Cc2ccccc2)c1`, the growth with DU-145 prostate is 108%; with MALME-3M melanoma, 143%; with MDA-MB-231 breast, 96.7%; in the assay on RXF 393 renal, 103%; in the assay with SF-268 CNS, 99.6%; in the assay with SF-539 CNS, 100%. The growth is 93.7% with UACC-257 melanoma; 101% with M14 melanoma; 107% in the assay with HCT-15 colon; 97.2% in the assay on HT29 colon; 74.9% in the assay with SNB-75 CNS; 96.9% with SNB-19 CNS. Besides, the growth is 94.6% in the assay on U251 CNS; 79.9% with PC-3 prostate; 109% in the assay with SK-MEL-5 melanoma; 90.2% in the assay on UACC-62 melanoma; 96.4% in the assay with LOX IMVI melanoma; 108% with SK-MEL-28 melanoma.
On to `COc1ccc(/C(=C\c2cc(OC)c(OC)c(OC)c2)C(=O)Nc2nc3ccc(Cl)cc3s2)cc1`, for which the growth in the assay with DU-145 prostate is 93%; with MALME-3M melanoma it was 93.8%; in the assay with MDA-MB-231 breast, 90.9%; in the assay on RXF 393 renal, 109%; with SF-268 CNS, 71.1%; in the assay on SF-539 CNS, 100%. In addition, the growth with UACC-257 melanoma is 92.1%; with M14 melanoma, 105%; with HCT-15 colon, 93.2%; in the assay with HT29 colon, 88.3%; in the assay with SNB-19 CNS it was 105%; with U251 CNS, 90.8%. The growth is 87.5% with PC-3 prostate; 87.6% in the assay on SK-MEL-5 melanoma; 77.6% in the assay with UACC-62 melanoma; 92.5% in the assay with LOX IMVI melanoma; 107% with SK-MEL-28 melanoma.
Consider `COc1ccc2c(c1)CCCC21C(=O)Nc2c(Cl)cccc21` (stereo not drawn), for which the growth is 93% in the assay on DU-145 prostate; 63.3% in the assay on MALME-3M melanoma; 77.4% in the assay on MDA-MB-231 breast; 86.5% in the assay with RXF 393 renal; 75.8% in the assay with SF-268 CNS; 73.3% in the assay on SF-539 CNS. Further, the growth in the assay on UACC-257 melanoma is 83.8%; with M14 melanoma it was 38.8%; in the assay on HCT-15 colon, 85%; in the assay on HT29 colon it was 21.1%; in the assay on SNB-75 CNS, 41%; in the assay on SNB-19 CNS it was 82.9%. The growth with U251 CNS was 54.1%; in the assay with PC-3 prostate, 74.4%; in the assay on SK-MEL-5 melanoma, 76.8%; with UACC-62 melanoma, 58%; in the assay with LOX IMVI melanoma, 71.3%; with SK-MEL-28 melanoma, 64.7%.
